# Sampled rows, rich in hits. Any-hit rate of the full collection: about 28%.
# CYP2C9 activ = human CYP2C9 activators, primary screen, biochemical, luminescence; recombinant CYP2C9, luciferin-H conversion; active compounds read high; factor 1 = untreated enzyme, 0 = blocked; activation factor at 5 µM; 1.4% of 96,000 active; AID 1024, 2008;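 active = activation factor of 2 or more for CYP2C9 at a 5 µM dose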;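 also: 0 = sulfaphenazole-blocked wells and 1 = vehicle-only wells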
# CYP2C19 inhib = blockers of cytochrome P450 2C19 activity – biochemical, luminescence, ADME assay, primary screen. P33261. CYP2C19 Supersomes, luciferin-H EGE luminescence, 30 min. inhibition, % at 5 µM. 21% of 96,000 active. AID 778, 2007;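 active = CYP2C19 inhibition above a set limit at 5 µM in the primary screen, cut at about 50% in these data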;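 also: plate controls were negative control wells for no effect and 2.5 mM tranylcypromine positive control for full effect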
# Target sequence (P33261 whole entry, looked up): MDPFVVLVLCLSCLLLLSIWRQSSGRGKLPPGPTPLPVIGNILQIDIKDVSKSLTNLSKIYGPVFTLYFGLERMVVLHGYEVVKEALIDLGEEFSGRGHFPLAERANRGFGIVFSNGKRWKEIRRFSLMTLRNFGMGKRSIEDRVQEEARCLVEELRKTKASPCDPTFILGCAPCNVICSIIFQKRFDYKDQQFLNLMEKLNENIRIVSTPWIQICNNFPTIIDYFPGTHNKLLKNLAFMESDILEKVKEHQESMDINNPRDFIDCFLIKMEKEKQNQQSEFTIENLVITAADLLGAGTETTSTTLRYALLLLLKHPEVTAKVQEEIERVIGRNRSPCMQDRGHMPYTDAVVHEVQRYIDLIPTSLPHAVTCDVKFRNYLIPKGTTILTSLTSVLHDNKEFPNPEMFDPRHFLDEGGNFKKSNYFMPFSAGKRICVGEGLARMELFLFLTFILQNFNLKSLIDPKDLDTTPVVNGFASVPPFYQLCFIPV
# CYP2C9 inh = blockers of cytochrome P450 2C9 activity – biochemical, luminescence, ADME assay, primary screen | P11712 | CYP2C9 Supersomes, luciferin-H conversion | inhibition, % at 5 µM | 20% of 96,000 active | AID 777, 2007;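 active = blocking of liver enzyme CYP2C9 beyond about 50% at 5 µM, limit read from the data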
# DAT uptake mod = changed hDAT dopamine uptake under cocaine IC80, either direction, primary screen, cocaine antagonist project, cell-based, LLC-PK1 hDAT, [14C]-dopamine uptake, MLSMR. Sodium-dependent dopamine transporter (Homo sapiens), Q01959. LLC-PK1 hDAT cells, [14C]-dopamine uptake with cocaine IC80; actives deviate in either direction. B-score at 10 µM. 1.3% of 110,000 active. AID 449768, 2010;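 active = Z score or B-score, a plate-position-corrected score, falls beyond the plate's 99.7% confidence bounds, in either direction; inactive = both scores lie inside the 99.7% bounds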;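 also: scored against the spread of the other compound wells on the same plate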
# D1 mod = D1 CRE-luciferase signal change, two-sided – cell-based, HEK293 D1, dopamine EC30, D1 allosteric modulator project, primary screen; D(1A) dopamine receptor (Homo sapiens), P21728; dopamine EC30 potentiation; actives deviate in either direction; B-score at 10 µM; 5.9% of 58,000 active; AID 641, 2007;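 active = luminescence count or its row- and column-corrected plate score outside the 99.7% band of the plate's sample wells, on either side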
# CYP2C19 activ = human CYP2C19 activators, primary screen, biochemical, luminescence; Cytochrome P450 2C19 (Homo sapiens), P33261; recombinant CYP2C19, luciferin-H EGE luminescence; active compounds read high; 0 = fully inhibited enzyme, 1 = untreated enzyme; activation factor at 5 µM; 96,000 tested, under 10 active; AID 1025, 2008;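 active = activation factor of at least 2 at 5 µM in the primary screen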;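 also: 0 = wells with 2.5 mM tranylcypromine and 1 = vehicle-only wells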
# The depositor's hits bear a star; . = no result given.
SMILES,CYP2C9 activ,CYP2C19 inhib,CYP2C9 inh,DAT uptake mod,D1 mod,CYP2C19 activ
O=C(NCc1ccccc1Cl)C1CCN(S(=O)(=O)N2CCCCC2)CC1,1.1,14,-14,-0.1,0.84,0.9
C=CCNc1cnn(CC(C)=O)c(=O)c1Br,1,7,-5,0.51,.,0.9
Cc1cccc(CSc2nnc(-c3ccccn3)n2N)c1,1.4,60*,-42,0.19,0.038,0.4
COc1cc(C(=O)OCn2nnc3ccccc3c2=O)cc(OC)c1OC,0.6,48,42,1.8,1,0.5
Cc1cccc(CCNC(=O)c2nnc(Cc3ccc(Cl)cc3)o2)c1,.,.,.,.,0.029,.
CC(=O)Nc1ccc(N2C(C(C)=O)=NN(c3ccc(Cl)cc3)C2c2sccc2C)cc1 (stereo not given),.,.,.,0.26,.,.
O=C(NCCc1ccccc1)c1ccncc1,0.6,78*,38,-1.1,-0.57,0.2
O=C(O)COc1ccccc1C1C2C(=O)N(c3ccccc3)C(=O)C2ON1c1ccccc1 (stereo not given),0.6,20,38,-0.2,0.22,0.8
CCC(=O)Nc1cccc(C(=O)OCC(=O)c2ccccc2Cl)c1,3.4*,27,-236,-1.1,.,0.7
Cn1c(SCC(=O)c2ccc(F)cc2)nc2cccnc21,1.1,85*,-15,-0.27,0.049,0.2
O=C(CNCCC1=CCCCC1)Nc1ccc(N2CCCCCC2)cc1,1,0,2,1.5,.,1
Fc1ccc(C(c2nnnn2C2CCCC2)N2CCN(Cc3ccncc3)CC2)cc1 (stereo not given),0.2,91*,81*,-0.29,-1.6,0.1
O=C(CSc1nnc(-c2ccc(F)cc2)o1)Nc1ccccc1N1CCOCC1,.,.,.,3.3*,.,.
COc1cccc(C(=O)OCn2nnc3ccccc3c2=O)c1OC,.,.,.,-0.84,5.2*,.
COc1ccc(OC)c(C2C(C(C)=O)=C(O)C(=O)N2CCN2CCOCC2)c1 (stereo not given),0.8,5,22,0.57,0.28,0.9
COc1ccc(S(=O)(=O)Nc2cc(C(C)C)c(O)cc2C)cc1,1.2,88*,-22,0.93,-0.44,0.1
Cc1cccc(CC2CC(=O)N(c3ccccc3)C2=O)c1 (stereo not given),0.8,88*,23,-1.1,0.079,0.1
Cc1ccc(S(=O)(=O)n2nc(OC(=O)c3c(-c4ccccc4Cl)noc3C)cc2N)cc1,0.1,36,93*,1.3,.,0.6
Cc1cc(C)n(-c2nc3ccccc3nc2N2CCN(S(=O)(=O)c3ccc(F)c(C)c3)CC2)n1,0.5,7,50*,-0.07,0.14,0.9
COc1cccc(C(=O)NCCC2=CCCCC2)c1OC,0.7,100*,29,-0.46,0.61,0
C/C(O)=C(/C#N)c1nc2ccccc2[nH]1,1.1,-3,-5,-1.6,0.45,1
Cc1ccc2nc(C)c(C)nc2c1N,0.9,77*,14,0.008,0.029,0.2
CCOc1ccc(C2CC(=O)NC(SC)=C2C#N)cc1 (stereo not given),0.4,36,56*,-0.0089,-0.041,0.6
O=C(Nc1sccc1C(=O)N1CCOCC1)c1cccnc1,1.1,-4,-10,0.91,-0.42,1
COCCCNC(=O)c1cccs1,0.9,15,10,2.7*,.,0.8
SMILES,CYP2C9 activ,CYP2C19 inhib,CYP2C9 inh,DAT uptake mod,D1 mod,CYP2C19 activ
COc1ccc(C)cc1S(=O)(=O)N(CC(=O)O)c1ccccc1,0.5,-4,50,1.2,-0.025,1
Cc1c2c(nc3c(C)cccc13)OC(C)C2 (stereo not given),.,.,.,-0.18,-0.072,.
CCC(=O)Nc1ccc(S(=O)(=O)NCc2ccco2)cc1,1.1,18,-6,-0.15,.,0.8
C=CCn1c(=NC(=O)C2CCCCC2)sc2cc(NC(C)=O)ccc21,0.3,15,68*,-2.5,.,0.8
COC(=O)c1ccc(CSCC(=O)Nc2cc(OC)cc(OC)c2)o1,0.4,45,64*,1,-0.067,0.5
COc1ccc(-c2noc(CCCc3ccccc3)n2)cc1OC,0.4,80*,61*,1.1,2.5,0.2
CC(C)CC(=O)n1sc(NC(=O)c2ccccc2)nc1=O,0.7,-16,34,-0.83,.,1.2
O=C(Nc1cccnc1)c1ccc(Oc2ccccc2)cc1,0.1,36,89*,0.37,-6.4*,0.6
CCOCCn1c(SCc2c(F)cccc2Cl)nc2c1c(=O)[nH]c(=O)n2C,0.9,22,6,-0.25,2.8,0.8
Cc1cccc2cc(COC(=O)C(C)C)c(=O)[nH]c12,1.1,12,-5,0.079,-0.49,0.9
CCOCCCN1CN(S(=O)(=O)c2ccc(Cl)cc2)c2nc3ccccc3nc21,0.2,54*,81*,-0.00047,.,0.5
COc1ccc(OC)c(N(CC(=O)N2CCN(c3cc(Cl)ccc3C)CC2)S(C)(=O)=O)c1,1.2,19,-20,0.04,-0.12,0.8
COc1cc(/C=C\C(=O)NCc2ccc3c(c2)cc(C)n3C)cc(OC)c1OC,.,.,.,-1.2,.,.
CCC1C(=O)Nc2nc(-c3ccccc3)c(-c3ccccc3)n2N=C1C (stereo not given),0.8,-3,20,0.19,.,1
COc1ccc(C2C3=C(CCCC3=O)Nc3nc(SCc4ccccc4)nn32)cc1OC (stereo not given),0.6,15,42,-0.5,3.5,0.9
CCOc1ccc2ccccc2c1C(=O)N1CCN(c2ccccc2)CC1,0.1,93*,88*,0.59,-0.54,0.1
